The results in this text go back to PubChem BioAssay (NCATS).

Results filed as inconclusive are left out. Values without a mark were called inactive. Calls come from the whole dose curve; as a rule, active = well fitted inhibition curve with a large enough effect; inconclusive = small, poorly fitted or top-dose-only effect; inactive = flat fitted curve, though single readings scatter.
% is set by controls: 0 for no effect and ±100 for the full control effect.

This test deals with Calcium and integrin-binding protein 1 (Homo sapiens) (UniProt Q99828). Kind of test: Primary qHTS for Identification of Calcium Integrin Binding Protein 1 (CIB1) Competitor (AID 1508620).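 Note: GST tagged CIB1 binding a fluorescein labelled alphaIIb integrin peptide tracer; top concentration of the series differs between compounds.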 To be noted: CIB1-GST / FITC-alphaIIb peptide fluorescence polarization; series mostly up to 114 µM; activity change, negative = inhibition: at the top concentration. The procedure, abridged: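 Fluorescence polarization competition: CIB1-GST (1 uM final) preincubated with compound 15 min at room temperature, then FITC-labeled alphaIIb peptide (100 nM final) added for another 15 min. Polarization read at Ex 480/Em 540.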
Sequence of Calcium and integrin-binding protein 1 (Homo sapiens) (Q99828 whole entry, looked up): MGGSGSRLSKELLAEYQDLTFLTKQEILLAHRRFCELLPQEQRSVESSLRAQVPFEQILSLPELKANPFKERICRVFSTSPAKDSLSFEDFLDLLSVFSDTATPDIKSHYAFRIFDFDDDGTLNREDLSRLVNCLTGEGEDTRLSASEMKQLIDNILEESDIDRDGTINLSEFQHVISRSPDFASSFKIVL
Background: Quantitative high-throughput screening tests each substance at several concentrations.
Regarding `O=C(O)Cc1cn(C2OCC(O)C(O)C2O[C@@H]2O[C@H](CO)[C@@H](O)[C@H](O)[C@H]2O)c2ccccc12` (stereo partly drawn), the “activity change, negative = inhibition” value is 1.45% [at 57.7 µM].
On to `COC1CC(OC2CCC3(C)C(=CCC4C3C(OC(C)=O)C(OC(=O)/C=C/c3ccccc3)C3(C)C(C(C)O)CCC43O)C2)OC(C)C1OC1CC(OC)C(OC2OC(C)C(OC3OC(CO)C(O)C(O)C3O)C(OC)C2O)C(C)O1` (stereo not drawn), for which the activity change, negative = inhibition is -8.58% [at 12.4 µM].
Consider `O=C(c1cccc(Cl)c1F)N1CCN(Cc2cccc(Nc3nccs3)n2)CC1`, for which the “activity change, negative = inhibition” value is -3.75%.
Under `COC(=O)C1=CO[C@@H](O[C@@H]2O[C@H](CO)[C@@H](O)[C@H](O)[C@H]2O)[C@@H]2[C@@](C)(O)[C@@H](OC(=O)/C=C/c3ccc(O)cc3)C[C@]12O` stands 1.84% [at 57.7 µM]; under `Cc1ccc(C(=O)N(CCCN)C(c2oc3cc(Cl)ccc3c(=O)c2Cc2ccccc2)C(C)C)cc1` (stereo not drawn), -15.1%.
Consider `CC1OC(OC2C(C)OC(OC3C(O)C(CO)OC(O[C@H]4CC[C@@]5(C)C(CC[C@]6(C)C5CC=C5C7[C@@H](C)[C@H](C)CC[C@]7(C(=O)O)CC[C@]56C(=O)O)C4(C)C)C3O)C(O)C2O)C(O)C(O)C1O` (stereo partly drawn), for which the “activity change, negative = inhibition” value is 3.19% [at 30.2 µM].
Under `O=C(CCc1nnc2n(Cc3ccc(Cl)cc3)c(=O)c3ccccc3n12)NCCC1=CCCCC1` stands 0.762%; under `COC(=O)C1=CO[C@@H](O[C@@H]2O[C@H](CO)[C@@H](O)[C@H](O)[C@H]2O)[C@@H]2C(COC(C)=O)=C[C@H](O)[C@H]12`, 0.879% [at 57.7 µM]; under `CC(=O)CC1CCC(C(C)C(=O)OCC(O)CO)O1` (stereo not drawn), -5.53%.
`COc1ccc([C@@]2(O)c3c(ccc4c3OC(C)(CCC=C(C)C)C=C4)NC(=O)[C@@H]2OC)cc1` (stereo partly drawn): the “activity change, negative = inhibition” value is -1.13% [at 57.7 µM].
The same measure for `COc1ccc(-c2ccc3c(N4CCOCC4)nc(N4CC(C)OC(C)C4)nc3n2)cc1CO` (stereo not drawn): 1.33%.
Under `C=C1C(=O)O[C@H]2C1[C@H](OC(=O)/C(=C/CO)COC(=O)/C(C)=C/CO)CC(=C)[C@@H]1CC(=O)[C@@H](C)[C@@H]12` (stereo partly drawn) stands -11.1% [at 57.7 µM].
Under `C/C=C/C=C/C=C/C(=O)OC1C=C(C=O)C(O)(C(=O)O)C2(C)CCCC(C)(C)C12` (stereo not drawn) stands -7.57% [at 57.7 µM].
